From PubChem BioAssay
Tgondii IFNg: T. gondii growth inhibition with IFN-gamma, primary screen, cell-based; activity change, negative = inhibition, % (concentration not given with the values); AID 1259416, 2018; hit rate 3.8% among 69,000; Toxoplasma gondii growth in IFN-gamma-treated host cells; active compounds read low; in the data active = activity change below about -70%, passing the limit was not always enough;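 note: host cells are HeLa cells infected with Toxoplasma gondii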
Hits are given with their value; – = inactive; ! = not confirmed by another sample. Only a selection was taken, and hits are over-represented in it overall.

SMILES	Tgondii IFNg
CCCn1cc(C(=O)Nc2cc(C(N)=O)ccc2N2CCCCC2C)c(C)n1 (stereo not given)	–
Cc1cc(C)c(S(=O)(=O)N2CCC3(CC2)Nc2cc(F)ccc2-n2cccc23)c(C)c1	–
CCn1c(C2CCCN(Cc3cc(=O)c4ccccc4[nH]3)C2)n[nH]c1=O (stereo not given)	–
COc1ccc(CC(=O)Nc2ccc(C(=O)O)cc2)cc1OC	–
c1ccc(N2CCn3c(Cn4cncn4)cnc3C2)nc1	–
Cc1cc(NC(=O)c2cccc3ccccc23)cc(C)c1OCC(=O)N1CCOCC1	–
CC1CCCN1Cc1cccc(C(=O)Nc2ccc3ncccc3c2)c1 (stereo not given)	–
COCCN1CCC2(CCCN(c3cnccn3)C2)CC1	–
COc1ccccc1C(NC(=O)C(OC)c1ccccc1)c1nccn1C (stereo not given)	–
Cc1cc(C)n(Cc2nc(-c3ccc(NC(=O)c4cc(F)ccc4F)cc3)oc2C)n1	-81.0
Clc1cccc(Cl)c1CSCc1csc2ccccc12	–
CC(C)(C)c1ccc(C(=O)N2CCN(C(=O)c3ccc(C(C)(C)C)cc3)CC2)cc1	–
CN1C(=O)N(Cc2cccnc2)C(=O)C12CCN(Cc1cccc(Oc3ccc(Cl)cc3)c1)CC2	–
O=S(=O)(c1ccc(Cl)cc1)N1CCc2nc(-c3ccccc3)sc2C1	–
COC(=O)c1cc(C)nc(N2Cc3cnn(CCO)c3C2)n1	–
COc1cc2c(cc1CN1CCC(NC(C)=O)(c3ccc(F)cc3)CC1)CCC2	–
COc1cc(CN2CCCC2c2nnc(-c3nccc4ccccc34)o2)cc(OC)c1OC (stereo not given)	–
Cc1ccc(CCNc2nc(-c3nnc(-c4ccccc4)o3)nc3ccccc23)cc1	–
COCCNC(=O)c1ccc2c(c1)N(C)C(CC(=O)Nc1cnccc1C)CO2 (stereo not given)	–
O=C(N1CCc2c(nc[nH]c2=O)C1)C1(c2ccccc2)CC1	–
COc1cc(CNC(=O)C2(C)CCN(C(=O)c3ccc(Br)cc3)CC2)cc(OC)c1	–
O=C(c1ccccc1)N1CCc2c([nH]c3ccccc23)C1c1ccc(Cl)cc1 (stereo not given)	-99
Cc1ccc2nc(NC(=O)C(C)(C)C)[nH]c(=O)c2c1	–
O=C(O/N=C1/C(=O)c2ccccc2-c2ccccc21)c1ccccc1	-103
CN(C)C1CCN(C(=O)C2=NOC3(CCN(Cc4ccc(Cl)c(F)c4)C3)C2)CC1 (stereo not given)	–
SMILES	Tgondii IFNg
COc1ccc(NC(=O)c2c(NS(=O)(=O)c3ccc(C)cc3)csc2C)cc1	–
CCOC(=O)c1[nH]ncc1CN1CCCN(c2cccc(OC)c2)CC1	–
COc1cc(/C=C/c2ccccc2)ccc1NC(C)=O	–
CNC(=O)c1cc(Oc2ccc(NC(=O)Nc3ccc(Cl)c(C(F)(F)F)c3)c(F)c2)ccn1	-81
COc1cccc(-c2nc(Cc3nc(-c4ccccc4)oc3C)no2)c1	–
CC(c1ccccc1)n1c(SCC(=O)c2csc3ccccc23)n[nH]c1=O (stereo not given)	-79
CN1C[C@]23CN(C(=O)COc4ccccc4)C[C@@H](C[C@H]2S1(=O)=O)O3	–
O=S(=O)(NCCc1csc(-c2ccc(Cl)cc2)n1)c1cccs1	–
COC(C(=O)N1N=C(c2c(-c3ccccc3)c3cc(Cl)ccc3[nH]c2=O)CC1c1ccccc1)c1ccccc1 (stereo not given)	-101.6
Cc1ccc(S(=O)(=O)N2CCn3nnc(COc4cccnc4)c3C2)cc1	–
Cc1cc(C)cc(NC(=O)N2CCC3(CC2)CC(=O)c2ccccc2O3)c1	–
CC(C)N1CC2(CCOCC2)c2cc(NC(=O)C3CCC3)ccc21	–
Oc1ccc(CN2CCOc3c(O)cc(-c4cccc(Cl)c4)cc3C2)cc1	–
Cc1nc(-c2ccccc2F)sc1C(=O)Nc1cnn(Cc2cccc(F)c2)c1	-89
Cc1nc(-c2ccc(F)cc2)sc1CCNC(=O)c1c(F)cccc1Cl	–
COC(=O)c1c(NCCc2ccc(Cl)cc2)c2cc(F)ccc2[nH]c1=O	-94
Cc1cc(-c2cc(NC3CCNCC3)nc3[nH]ccc23)c(=O)[nH]c1C	-85.0
N#CCN1C(=O)CC2(CCN(c3ncc(F)cn3)CC2)c2ccccc21	–
Cc1ccc(NC(=O)c2ccc3ccc(N4CCN(C)CC4)n3c2)cc1C	-73
CS(=O)(=O)CC(=O)N1CCC2(CCOCC2COCC2CC2)CC1 (stereo not given)	–
CCc1ocnc1C(=O)N(C)CCc1nc2c(C)cccc2[nH]1	–
COc1ccc2[nH]c(=O)c3c(c2c1)OC(C)(C)C=C3	-83
Cc1nc(C(=O)N2C[C@@H]3COC[C@]3(COCC3CC3)C2)cs1	–
Cc1ccc(C2c3[nH]c4ccccc4c3CCN2C(=O)c2ccccc2F)cc1 (stereo not given)	-130
CCN1C[C@]23CN(C(=O)c4cc(C)on4)C[C@@H](C[C@H]2S1(=O)=O)O3	–
SMILES	Tgondii IFNg
O=C1CCC2(CCCO2)CCN1Cc1cccc2cccnc12 (stereo not given)	–
O=C(Nc1ccc(Cl)cc1)Nc1ccccc1Sc1c(Cl)cncc1Cl	-97
CCCCc1oc2ccccc2c1C(=O)c1cc(I)c(OCCN(CC)CC)c(I)c1	-81
Cc1nc(C)n(CC2CCC3(COCCN(S(C)(=O)=O)C3)O2)n1 (stereo not given)	–
CN1C(=O)CCc2cc(NS(=O)(=O)Cc3ccc(Cl)cc3)ccc21	–
COC(=O)[C@@H]1Cc2c([nH]c3ccccc23)CN1C(=O)c1cc(C)nc(C)n1	-72.5
CC(C)=CCc1c(O)cc2oc(C)cc(=O)c2c1O	–
COC(=O)c1ccc(NC(=O)c2ccccc2SC)cc1	–
Cc1cc2c(cc1-c1nccn1CCc1nc(-c3cccnc3)no1)OCO2	–
CN(Cc1cc(C(C)(C)C)n[nH]1)C(=O)c1cccc(-n2cnnc2)c1	–
Oc1cc(-c2cccc(Cl)c2)cc2c1OCCN(Cc1cscn1)C2	–
Fc1cccc(CN2CCOCC2c2nccc(N3CCCC3)n2)c1 (stereo not given)	–
COc1ccccc1CNc1nc(-c2nnc(-c3ccccc3)o2)nc2ccccc12	-96
CCn1ncc(C(=O)N2CCc3nc(N(C)C)[nH]c(=O)c3CC2)c1C	–
CS(=O)(=O)N1CCCc2ccccc2C1c1ccnc(Oc2cccnc2)c1 (stereo not given)	–
Cc1cccc(CC(=O)N2CCC(C)(C(=O)NCc3ccc(F)cc3F)CC2)c1	–
O=C(CSc1nc2ccccc2s1)NC12CC3CC(CC(C3)C1)C2	–
Cc1cc(C)cc(NC(=O)CN2CCC3(CC2)N=C(c2cccc(F)c2)C(=O)N3)c1	–
CC(C)c1nc(CN(C)c2ncnc3[nH]ccc23)cs1	–
Cc1cnn(Cc2nc(-c3ccc(NC(=O)c4cccc(C#N)c4)cc3)oc2C)c1	–
O=C(CO)N1CCc2[nH]nc(-c3ccc(F)cc3)c2CC1	–
COc1cncc(C(=O)NCc2ccccc2Br)c1	–
CCCCCNCC(N)=O	–
CNC(=O)c1ccc(-c2nc(CN3CCN(C(=O)Nc4ccc5c(c4)OCCO5)CC3)c(C)o2)cc1	–
O=c1cc(Nc2ccc(OC(F)(F)F)cc2)c2ccccc2o1	-101.5
O=C(CN1C(=O)CCc2cc(S(=O)(=O)N3CCCCC3)ccc21)NC1CCCc2ccccc21 (stereo not given)	–
COc1cc(=O)n2c(c1C(=O)Nc1cnc3n1CCCC3)CCNCC2	–
CN(C)C(=O)N1CCOC2(CCCN(c3cccc(C#N)n3)C2)C1 (stereo not given)	–
O=C(Nc1ccc2c(c1)OCO2)C1CCCN(c2ncccn2)C1 (stereo not given)	–
Brc1cccc(Nc2ncnc3cc4nc[nH]c4cc23)c1	–
